# Hit rate of the full screen: of about 220,000 compounds, about 2,000 (0.91%) were called active. About 2% were inconclusive and are not listed. Not all results are given here. Results with a measured potency or affinity are listed apart. Values without a mark were called inactive. Rule as the data show it: inconclusive = inhibition above about 80% without an active follow-up result; inactive = below that; test concentration not stated here.
# Test: M. tuberculosis H37Rv growth inhibitors, H37Rv strain (AID 1626);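 also: bacteria incubated seven days before Alamar blue readout; 0% = bacteria only wells and 100% = bacteria with antibiotic wells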
# Settings: stronger effect = higher value, concentration not given here
row,Structure (SMILES),inhibition
1,CN(C)C(CNC(=O)c1cc(S(=O)(=O)N(C)c2ccccc2)ccc1Cl)c1cccs1 (stereo unspecified),-3.17%
2,Cc1occc1C(=O)N/N=C/C1=C(N2CCOCC2)C(=C\c2ccc(Cl)cc2)/CC1,-4.7%
3,O=C(NCc1cccnc1)c1ccc(COc2ccccc2Br)cc1,12%
4,O=C(NCCC(=O)N1CCOCCOCCOCCOCC1)OCc1ccccc1,-3.39%
5,NS(=O)(=O)c1ccc(CNC(=O)c2cc(-c3ccccn3)nc3ccc(Cl)cc23)cc1,8.36%
6,CCOC(=O)N1CCN(C(=O)c2ccc3nc4ccc(Cl)cc4c(=O)n3c2)CC1,2.6%
7,CCNC(=O)CN1C(=O)NC(Cc2ccccc2)(Cc2ccccc2)C1=O,-0.94%
8,COc1ccc(NC(=O)Nc2ccc(F)cc2F)cc1,10.7%
9,COc1ccc(CN2C(=O)CS/C2=N/N=C/c2ccccc2)cc1,-0.88%
10,CCNC(=S)N(Cc1c(C)noc1C)c1ccccc1,-11.8%
11,CCOc1cc(/C=N/NC(=O)CSc2nncn2C)ccc1OCc1cccc(C)c1,5.11%
12,COc1ccccc1C1C2=C(N=c3s/c(=C/c4cccc(OCC(=O)O)c4)c(=O)n31)c1ccccc1CC2 (stereo unspecified),-4.54%
13,COc1cccc(C2C3=C(N=c4s/c(=C\c5ccccc5O)c(=O)n42)c2ccccc2CC3)c1OC (stereo unspecified),5.15%
14,COc1cccc(C2C3=C(N=c4s/c(=C\c5ccc(O)cc5)c(=O)n42)c2ccccc2CC3)c1OC (stereo unspecified),6.52%
15,COc1ccc(/C=c2/sc3n(c2=O)C(c2ccccc2OC)C2=C(N=3)c3ccccc3CC2)cc1O (stereo unspecified),16.2%
16,CCOc1ccc(NC(=O)Nc2ccc(Br)cn2)cc1,0.855%
17,CCOC(=O)N1CCN(C(=O)c2ccccc2NC(=O)c2ccc(F)cc2)CC1,22.6%
18,COc1ccc(C2/C=C\CN(C(=O)Oc3ccccc3)CC(=O)N2Cc2ccc(F)cc2)cc1 (stereo unspecified),0.77%
19,CC(NC(=O)Cn1c(NCCO)nc2ccccc21)C1CC2CCC1C2 (stereo unspecified),-0.5%
20,O=C1C(NS(=O)(=O)c2cccs2)=C(N2CCN(c3cccc(Cl)c3)CC2)C(=O)c2ccccc21,72.6%
21,O=C1C(NS(=O)(=O)c2cccs2)=C(N2CCN(c3ccccc3)CC2)C(=O)c2ccccc21,6.53%
22,COc1ccccc1N1C(=O)C2CC=CC(C)C2C1=O (stereo unspecified),-9.33%
23,Cc1sc2nc(CN3CCOCC3)nc(N3CCOCC3)c2c1C,-5.18%
24,Cc1sc2nc(CN3CCOCC3)nc(Cl)c2c1C,1.93%

row,Structure (SMILES),inhibition
1,COC(=O)C1(C(F)(F)F)N=C2Sc3ccccc3N2C(N2CCOCC2)=N1 (stereo unspecified),-2.56%
2,N#Cc1ccc(-c2ccc(OCC(=O)NCCc3ccccc3)cc2)cc1,7.81%
3,COc1ccc(CCNC(=O)COc2ccc(-c3ccc(C#N)cc3)cc2)cc1,-19.4%
4,CN(C)c1ccc(NC(=O)N2CCOCC2)cc1,-3.81%
5,N#Cc1c(NC(=O)CN2C(=O)c3ccccc3C2=O)oc(-c2ccccc2)c1-c1ccccc1,-4.11%
6,Cc1[nH]c2ccccc2c1C(=O)C(=O)NCC1CCCO1 (stereo unspecified),7.05%
7,Brc1ccc(-c2csc(-c3ccncc3)n2)cc1,40.3%
8,Cc1ccc(-c2csc(-c3ccncc3)n2)cc1,-6.57%
9,CCCOc1ccc(-c2nc(-c3ccc(N)cc3)cs2)cc1,1.99%
10,Brc1ccc(-c2csc(Nc3nc(-c4ccc(Br)cc4)cs3)n2)cc1,7.47%
11,Cc1nc(N2CCN(c3ccccc3)CC2)[nH]c(=O)c1CCC(C)C,6.58%
12,Nc1nc(SCC(=O)N2CCCc3ccccc32)n(-c2ccccc2)n1,-0.56%
13,CCC1S/C(=N\S(=O)(=O)c2cccs2)N(C2CCCCC2)C1=O (stereo unspecified),-5.04%
14,CC1(C)Cc2c(sc(NC(=O)Cc3ccccc3)c2C#N)CO1,-0.57%
15,O=C(NC1CCCCC1)N(Cc1nc2ccccc2c(=O)[nH]1)C1CCCCC1,12.6%
16,Cc1ccc(Oc2nc(CN3CCOCC3)nc3sc4c(c23)CCC(C)C4)cc1C (stereo unspecified),40.8%
17,Cc1cccc(Oc2nc(CN3CCOCC3)nc3sc4c(c23)CCCC4)c1,14%
18,O=C(Nc1ccc2c3c(cccc13)CC2)c1cccc([N+](=O)[O-])c1,2.05%
19,CC(Cc1ccccc1)NC(=O)/C=C/c1ccc(Cl)cc1 (stereo unspecified),-0.45%
20,CCC(CC)NC(=O)/C=C/c1ccccc1Cl,-14.3%
21,COC(=O)[C@H](CC(C)C)NC(=O)NCc1ccc(Cl)cc1,-2%
22,O=C(/C=C/c1ccccc1Cl)NCc1ccccc1,-0.07%
23,CCOC(=O)Nc1ccc2c(c1)nc(CN1CCOCC1)n2C,-2.73%
24,CN(C)CCCN(C(=O)c1ccc2c(c1)CCCC2)c1nc2ccc(F)cc2s1,62.6%

row,Structure (SMILES),inhibition
1,Cc1ccc2nc(N(CCCN(C)C)C(=O)c3ccc(S(=O)(=O)N(C)C)cc3)sc2c1,-7.66%
2,N#Cc1cnn2c1nc(N1CCOCC1)c1ccccc12,3.61%
3,O=C(O)c1ccc(/C=N/NC(=O)c2ccc(NS(=O)(=O)c3cccs3)cc2)cc1,7.29%
4,CN(C)CCNC(=S)Nc1ccc(Cl)cc1Cl,3.74%
5,CC(=O)/C(=C/N(C)C)C(=O)Nc1ccc(Cl)cc1Cl,5.27%
6,Cc1cc(=O)n2nc(N3CCC(C(=O)N4CCN(C)CC4)CC3)sc2n1,-6.22%
7,CCN(CC)S(=O)(=O)c1ccc(C)c(NC(=O)Cn2cnc3cc([N+](=O)[O-])ccc3c2=O)c1,-5.31%
8,O=C(CSc1nnc(-c2ccccc2)o1)N1CCc2ccccc2C1,0.6%
9,COc1ccc(-c2nnc(SCC(=O)N3CCc4ccccc4C3)o2)cc1,55.5%
10,COc1ccc(NC(=O)C(OC)c2ccccc2)cc1Cl (stereo unspecified),4.82%
11,COc1cccc(CNc2ccc(F)c(Cl)c2)c1OC,9.35%
12,O=C(/C=C/c1ccc(Cl)cc1)NCc1ccco1,-3.37%
13,CCn1c(SCC(=O)Nc2ccc(C)cc2)nc2nc3c(cc2c1=O)COC(C)(C)C3,11.8%
14,Nc1o[nH]c(=O)c1Cc1ccccc1,-2.12%
15,CCOC(=O)c1sc(NC(=O)CCN2C(=O)c3ccccc3C2=O)c(C(=O)OCC)c1C,-2.12%
16,CCOC(=O)c1sc(NC(=O)CNCc2cccnc2)c(C(=O)OCC)c1C,0.97%
17,CC1CCN(CC(=O)NCc2ccco2)CC1,-7.7%
18,COC(=O)c1sccc1NC(=O)COc1cccc(C)c1,0.14%
19,NC(=O)c1ccc(NC(=O)c2ccc(CN3CCOCC3)cc2)cc1,-7.24%
20,O=C(Nc1ccc(CN2CCOCC2)cc1)c1ccc(-c2cccc(Cl)c2)o1,8.55%
21,O=C(NC(=S)Nc1ccc(CN2CCOCC2)cc1)c1ccc(-c2ccc(Br)cc2)o1,42.5%
22,Cc1cc(CSc2ccccc2)ccc1NC(=O)c1ccc(CN2CCOCC2)cc1,7.66%
23,CC(OC(=O)c1ccccc1Oc1ccccc1)C(=O)NC1CC1 (stereo unspecified),4.72%
24,O=S(=O)(Nc1nc2ccccc2nc1-[n+]1ccccc1)c1ccc(Cl)cc1,-0.65%

row,Structure (SMILES),inhibition
1,O=C1c2cccc3cc([N+](=O)[O-])cc(c23)C(=O)N1c1ccccc1O,6.45%
2,Nc1cc2c3c(cccc3c1)C(=O)N(CCN1CCCC1)C2=O,18.6%
3,Cc1nn(-c2ccccc2)c(Cl)c1C(=O)NCC(=O)O,4.16%
4,Fc1cccc(-n2ncc(-c3nnnn3-c3ccccc3)c2C(F)(F)F)c1,-6.57%
5,O=[N+]([O-])c1c(NCCCO)cc(SCc2ccco2)c2nonc12,74.7%
6,CC(=O)OCCCNc1cc(Sc2ccc(Cl)cc2)c2nonc2c1[N+](=O)[O-],8.58%
7,CCC(=O)OCCNc1cc(Sc2nc3ccccc3[nH]2)c2nonc2c1[N+](=O)[O-],42.4%
8,CC(=O)OCCNc1cc(Sc2nc3ccccc3[nH]2)c2nonc2c1[N+](=O)[O-],-3.19%
9,CC(=O)OCCCNc1cc(Sc2ccc(C)cc2)c2nonc2c1[N+](=O)[O-],13.8%
10,O=[N+]([O-])c1c(NCCCO)cc(Sc2ccc(Cl)cc2)c2nonc12,53.5%
11,O=[N+]([O-])c1c(NCc2ccco2)ccc2nonc12,-3.46%
12,N/C(=N\OC(=O)COc1ccccc1Cl)c1ccc(Cl)cc1,7.15%
13,COc1cc2c(cc1OC)CN(C(=O)CSc1nc(N)c(C#N)cc1C#N)CC2,-0.19%
14,CCN(CC)CCN(C(=O)c1ccc(Br)s1)c1nc2cc3c(cc2s1)OCO3,4.27%
15,CCCCNC(=O)CCCCC(=O)N/N=C/c1ccccc1Cl,-1.94%
16,COc1ccc(O)c(C2=Nc3ccccc3N=C(c3ccco3)C2)c1,6.13%
17,COc1ccc(NC(=O)NC2CCCCC2C)cc1 (stereo unspecified),0.36%
18,COc1ccc(C2(C(=O)N3CCCC3)CCOCC2)cc1OC,-12.9%
19,COc1cc(OC)c2c(-c3ccccc3)cc(=O)oc2c1C(CCN1CCCC1)c1ccc2c(c1)OCO2 (stereo unspecified),77%
20,COc1cc(OC)c2ccc(=O)oc2c1C(CCN1CCCC(C)C1)c1ccc2c(c1)OCO2 (stereo unspecified),-5.64%
21,CCN(CC)CCC(c1ccc(N(C)C)cc1)c1c(OC)cc(OC)c2c(-c3ccccc3)cc(=O)oc12 (stereo unspecified),14.1%
22,COc1cc(OC)c2c(-c3ccccc3)cc(=O)oc2c1C(CC(=O)N1CCCC1)c1ccc2c(c1)OCO2 (stereo unspecified),0.92%
23,CCN(CC)C(=O)CC(c1ccc2c(c1)OCO2)c1c(OC)cc(OC)c2c(-c3ccccc3)cc(=O)oc12 (stereo unspecified),-2.83%
24,COc1cc(OC)c2c(-c3ccccc3)cc(=O)oc2c1C(CC(=O)N1CCOCC1)c1ccc2c(c1)OCO2 (stereo unspecified),0.96%
